These results are taken from PubChem BioAssay AID1030 (National Center for Advancing Translational Sciences (NCATS), 2008).

Screen size: about 220,000 compounds; about 16,000 (7.3%) were called active. Inconclusive results (about 25%) are left out. What follows is part of a selection rich in actives, with near analogues and random picks from the rest. Values without a mark were called inactive. The call rests on the fitted dose curve; in most records, active means well fitted inhibition curve with a large enough effect (not every such curve was filed as active); inconclusive means small, poorly fitted or top-dose-only effect, or another doubt; inactive means no such curve, though single readings can be large or run the other way.
Potency means the concentration at half of the fitted maximal effect.

Sequence of Aldehyde dehydrogenase 1A1 (Homo sapiens) (P00352 whole entry, looked up): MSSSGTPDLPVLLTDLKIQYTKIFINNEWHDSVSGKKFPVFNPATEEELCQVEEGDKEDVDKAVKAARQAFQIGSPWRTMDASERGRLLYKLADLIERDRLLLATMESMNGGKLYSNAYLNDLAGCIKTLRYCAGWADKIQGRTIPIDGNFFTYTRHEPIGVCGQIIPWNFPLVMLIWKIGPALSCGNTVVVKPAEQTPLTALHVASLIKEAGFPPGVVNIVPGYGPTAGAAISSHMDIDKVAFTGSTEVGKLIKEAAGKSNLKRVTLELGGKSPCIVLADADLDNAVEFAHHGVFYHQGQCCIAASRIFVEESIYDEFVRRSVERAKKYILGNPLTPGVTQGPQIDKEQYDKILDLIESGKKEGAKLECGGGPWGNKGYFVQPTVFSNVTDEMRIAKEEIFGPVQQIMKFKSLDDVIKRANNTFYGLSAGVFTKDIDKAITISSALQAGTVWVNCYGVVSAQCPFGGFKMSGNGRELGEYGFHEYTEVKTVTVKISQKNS

The assay has as its target Aldehyde dehydrogenase 1A1 (Homo sapiens) (UniProt P00352). The assay can be described thus: qHTS Assay for Inhibitors of Aldehyde Dehydrogenase 1 (ALDH1A1).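 On activity, negative = inhibition: plate controls were no enzyme wells and a reference inhibitor.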 The following applies: Purified ALDH1A1, NADH fluorescence, propionaldehyde substrate; series mostly up to 75.3 µM; activity, negative = inhibition: at the top concentration. (In general: Quantitative high-throughput screening tests each substance at several concentrations.)
As to `COc1ccc(CNc2c(CO)cnc3c2cnn3C)cc1`, the “activity, negative = inhibition” value was -13.3%.

As to `CNc1nnc(-c2ccco2)s1`, the “activity, negative = inhibition” value was -9.61%.

For the compound `Cn1c2ccccc2c(=O)c2c(O)cccc21`, the “activity, negative = inhibition” value was -8.54%.

As for `N#CC1=C(N)OC2=C(C(=O)CCC2)C1C1CC=CCC1` (configuration not stated), the Potency was 10 µM (active).

For the compound `CCOC(=O)c1sc(NC(=O)c2ccncc2)nc1C`, the “activity, negative = inhibition” value was 0.718%.

Consider `CC(C)(C)NC(=O)CN(C(=O)c1ccc(Cl)nc1)c1cccc2ccccc12`, for which the “activity, negative = inhibition” value was 12.2%.

`COC(=O)CCCC1=CC2=CC(=O)C(C)(OC(=O)c3cccs3)C(=O)C2=CN1c1cccc(C#N)c1` (configuration not stated): the activity, negative = inhibition is 1.29% [at 13.5 µM].

On to `CCC1CO/C(=C(\C(=C(Cl)Cl)N2CCOCC2)[N+](=O)[O-])N1` (configuration not stated), for which the “activity, negative = inhibition” value was 10.2%.

With `CCNc1nc(-c2cc3ccccc3o2)cs1`, the “activity, negative = inhibition” value is 3.76%.

As for `CCCn1c(SCC(=O)Nc2ccc(C)c(S(=O)(=O)N3CCOCC3)c2)n[nH]c1=O`, the “activity, negative = inhibition” value is -6.54%.

In the case of `COc1ccc(C(=O)NC(=S)NNC(=O)CCc2ccccc2)cc1`, the Potency was 25.1 µM (active).

Take `O=C(Nc1ccc(N2CCN(C(=O)c3ccccc3)CC2)c(Cl)c1)c1cccnc1`: the “activity, negative = inhibition” value is -12.6%.

Consider `Cc1ccc(/C=N/NC(=O)COc2ccccc2-c2ccccc2)cc1`, for which the “activity, negative = inhibition” value was -3.94%.

For `COC(=O)CNC(=O)c1ccccc1F`, the “activity, negative = inhibition” value was 12.2%.

With `Cc1nc([N+](=O)[O-])c(NCCCO)n1Cc1ccccc1`, the “activity, negative = inhibition” value was -5.45%.

On to `CCN(CC)CCNC(=O)c1sc2ncn(CC(=O)Nc3ccc(C)c(Cl)c3)c(=O)c2c1C`, for which the “activity, negative = inhibition” value is 4.02%.

Consider `CCOC(=O)C1=C(C)Nc2sc(C(=O)c3ccc(Br)cc3)c(N)c2C1c1ccc(C(=O)OC)cc1` (configuration not stated), for which the “activity, negative = inhibition” value was 4.19%.

With `CCOC(=O)c1ccc(N2C(=O)CC(Sc3nc(O)c(CC)c(=O)[nH]3)C2=O)cc1` (configuration not stated), the Potency is 10 µM (active).

`O=C(CCCCn1c(=O)[nH]c2ccccc2c1=O)NCc1ccc2c(c1)OCO2`: the “activity, negative = inhibition” value is 7.65%.

As to `COc1ccc(CC(N)C(=O)NC2C(O)[C@H](n3cnc4c(N(C)C)ncnc43)O[C@@H]2CO)cc1` (some centres not stated), the “activity, negative = inhibition” value is 2.23%.

Turning to `C/C(=C\C(=O)c1ccc(Br)cc1)N1CCCCC1`, the Potency is 25.1 µM (active).

In the case of `O=S(=O)(c1ccccc1)c1nc(-c2ccccc2F)oc1NCc1cccnc1`, the “activity, negative = inhibition” value is -11.8%.

With `COC(=O)C1C(=O)NCC1c1ccc(C)cc1` (configuration not stated), the “activity, negative = inhibition” value was -2.39%.

`Cc1cc(C(=O)NNS(=O)(=O)c2ccccc2C(F)(F)F)nn1C(C)(C)C`: the “activity, negative = inhibition” value is -6.99%.

In the case of `CC(C)NC(=S)N1CCN(C(c2ccccc2)c2ccccc2)CC1`, the Potency was 10 µM (active).

With `COCCCNC(=O)C1CCC(CNS(=O)(=O)c2ccc(OC)cc2)CC1` (configuration not stated), the “activity, negative = inhibition” value was -3.23%.

`COC(=O)c1ccc(NC(=O)CSc2nnc(CNc3ccc(OC)cc3)n2C)cc1`: the Potency was 28.2 µM (active).

Consider `CCCCC(NC(=O)c1cccc(Br)c1)C(=O)O` (configuration not stated), for which the “activity, negative = inhibition” value is 5.42%.

Consider `COc1cc(OC)c(-n2c(C)cc(C=O)c2C)cc1Cl`, for which the Potency is 7.08 µM (active).

As to `O=P(O)(CN1CCCCCC1)C1Cc2ccccc2C1`, the “activity, negative = inhibition” value was 1.42%.

For the compound `CCOc1ccc(Nc2nc(Cc3nnc(SCC(=O)NC4CCCC4)n3C)cs2)cc1`, the “activity, negative = inhibition” value was -1.4%.

`Cc1noc(/C=C/c2ccco2)c1S(=O)(=O)N1CCC(C(=O)Nc2ccc(Cl)cn2)CC1`: the Potency is 15.8 µM (active).

As for `CCSc1nnc(NC(=O)Cc2ccccc2OC)s1`, the “activity, negative = inhibition” value was -5.35%.

Regarding `Cc1ccc(NNC(=O)c2c(F)cccc2Cl)cc1Cl`, the “activity, negative = inhibition” value was -4.66%.

For the compound `COCCOC(=O)C1=C(C)Nc2nc(C)nn2C1c1ccccc1` (configuration not stated), the “activity, negative = inhibition” value was 12.5%.

As to `Cc1nn(Cc2ccc(Cl)cc2)c(Cl)c1/C=N/NC(=O)CNc1ccccc1F`, the “activity, negative = inhibition” value was 21.3%.

Turning to `CCn1cc(/C=C2/SC(=S)NC2=O)c(C)n1`, the “activity, negative = inhibition” value was -5.29%.

With `CC1=C(C(=O)OC2CCCCC2)C(c2cccnc2)n2ncnc2N1` (configuration not stated), the Potency was 20 µM (active).

As for `CCOc1ccc(/C=N/Nc2nncc(-c3ccccc3)n2)cc1OC`, the “activity, negative = inhibition” value was 0.413%.

Take `COc1cccc(Cn2c(=O)cnc3cncnc32)c1`: the Potency was 2.51 µM (active).

Regarding `CCOn1c(=O)c(=O)n(O)c2ccccc21`, the “activity, negative = inhibition” value is -5.96%.

Consider `O=C(COC(=O)Cc1ccc(F)cc1)Nc1cc(S(=O)(=O)N2CCOCC2)ccc1N1CCCC1`, for which the “activity, negative = inhibition” value is 8.34%.

Turning to `CN1CCN(CC(=O)C23CC4CC(CC(C4)C2)C3)CC1`, the Potency is 20 µM (active).

As for `CC(OC(=O)CCc1nc(=O)c2ccccc2n1C)C(=O)NCc1ccc2c(c1)OCO2` (configuration not stated), the “activity, negative = inhibition” value was 6.11%.

Turning to `OCC1(CCc2ccccc2)CCN(Cc2ccc3nsnc3c2)CC1`, the Potency is 8.91 µM (active).

Regarding `O=C(OCc1ccc([N+](=O)[O-])cc1)c1ccccn1`, the “activity, negative = inhibition” value was 3.86%.

As to `O=C(c1ccc(C(F)(F)F)cc1)C1CCCN(C(=O)c2csnn2)C1` (configuration not stated), the “activity, negative = inhibition” value is -3.94%.

On to `CC(NC(=O)C(=O)N/N=C/c1ccc(Cl)cc1)c1ccccc1` (configuration not stated), for which the “activity, negative = inhibition” value is -4.56%.

`CCCCC/C=C\C/C=C\CCCCCCCCCC(N)=O`: the “activity, negative = inhibition” value is -3.54%.

Take `Cc1ccc(-n2cc(CN(C)Cc3nccn3C)c(-c3cccc(C)c3)n2)cc1`: the “activity, negative = inhibition” value was 6.12%.

On to `NS(=O)(=O)c1ccc(CCNC(=O)c2ccc(Cl)cc2[N+](=O)[O-])cc1`, for which the “activity, negative = inhibition” value is 5.47%.

Turning to `COc1ccccc1OCCNC(=O)c1cc([N+](=O)[O-])cc([N+](=O)[O-])c1`, the “activity, negative = inhibition” value is -2.38%.
